# Measured values as given in PMC4336329 (PLoS ONE, 2015).
# The whole screen tested about 310,000 compounds, of which about 14,000 (4.5%) showed an effect of 50% or more. Effects have a minus sign here. What follows is part of a selection rich in strong results, with near analogues and random picks from the rest.
# Target: human ether-à-go-go-related gene (hERG) potassium channel (human, UniProt Q12809)
# Assay: primary screen, population patch clamp on CHO cells stably expressing hERG; higher = less effect of the substance
# 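Also: peak tail current of the secondary pulse compared with the same well before compound.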
# human ether-à-go-go-related gene (hERG) potassium channel, sequence (Q12809 whole entry, looked up): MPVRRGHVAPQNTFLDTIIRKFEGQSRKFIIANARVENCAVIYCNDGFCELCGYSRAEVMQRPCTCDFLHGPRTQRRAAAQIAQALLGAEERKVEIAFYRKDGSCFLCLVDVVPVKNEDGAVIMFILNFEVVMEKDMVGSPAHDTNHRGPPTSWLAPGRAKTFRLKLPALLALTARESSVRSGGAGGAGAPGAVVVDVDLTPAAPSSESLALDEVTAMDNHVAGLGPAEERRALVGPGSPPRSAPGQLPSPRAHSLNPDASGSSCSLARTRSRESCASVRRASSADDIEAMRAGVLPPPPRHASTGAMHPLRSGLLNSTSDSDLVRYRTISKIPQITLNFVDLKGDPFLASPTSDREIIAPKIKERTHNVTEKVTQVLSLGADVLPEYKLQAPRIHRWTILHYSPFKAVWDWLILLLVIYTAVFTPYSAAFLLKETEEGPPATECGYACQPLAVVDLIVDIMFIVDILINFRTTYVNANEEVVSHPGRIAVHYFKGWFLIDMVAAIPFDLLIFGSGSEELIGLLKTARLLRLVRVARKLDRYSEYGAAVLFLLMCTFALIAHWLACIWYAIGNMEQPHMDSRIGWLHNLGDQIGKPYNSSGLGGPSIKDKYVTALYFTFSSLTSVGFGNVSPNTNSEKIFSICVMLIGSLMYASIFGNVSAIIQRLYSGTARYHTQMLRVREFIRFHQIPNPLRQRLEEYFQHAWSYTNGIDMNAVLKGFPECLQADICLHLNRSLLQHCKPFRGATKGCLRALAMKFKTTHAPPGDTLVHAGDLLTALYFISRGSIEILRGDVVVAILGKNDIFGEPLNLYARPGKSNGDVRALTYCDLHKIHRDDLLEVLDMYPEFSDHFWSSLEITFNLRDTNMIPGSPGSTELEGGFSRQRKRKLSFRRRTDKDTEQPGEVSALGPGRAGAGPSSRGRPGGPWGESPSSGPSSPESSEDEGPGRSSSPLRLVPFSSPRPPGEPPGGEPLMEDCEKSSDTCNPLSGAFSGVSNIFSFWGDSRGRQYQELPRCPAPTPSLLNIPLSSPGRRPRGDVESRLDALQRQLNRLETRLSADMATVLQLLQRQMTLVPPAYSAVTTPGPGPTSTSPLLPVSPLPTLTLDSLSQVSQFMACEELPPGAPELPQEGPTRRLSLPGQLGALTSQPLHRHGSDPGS
row,SMILES,"hERG current change (%, negative = inhibition) at 10uM [%]"
1,COc1ccc(CCN2CCCC(CN(C)Cc3cccc(OC)c3)C2)cc1 (centres unmarked),-60.6
2,COC(=O)CN1C(=O)C2(OCCCO2)c2ccccc21,-7.31
3,CC(=O)c1cn(-c2ccc(Cl)cc2)c(=O)n(Cc2ccc(Br)cc2)c1=O,-11.9
4,Cc1ccc(S(=O)(=O)NCC(=O)N(CC(=O)NCc2ccco2)Cc2ccccc2)cc1,-10.2
5,COc1ccc(NC2CCCN(C(=O)c3oc(C)cc3C)C2)cc1OC (centres unmarked),16.2
6,O=C(Nc1ccccc1N1CCCC1)c1ccco1,6.36
7,CC1CCCCN1CCNC(=O)c1ccc2c(=O)n(CCc3ccccc3)c(=O)[nH]c2c1 (centres unmarked),-38.7
8,CCCn1nnnc1NC(=O)c1ccc(C)cc1Cl,5.02
9,C/C(=N/NC(N)=S)c1cc2ccc(O)cc2oc1=O,21.7
10,CCN1CCN(c2ccc(S(=O)(=O)N3CCCCC3)cc2NC(=O)/C=C/c2ccc(F)cc2)CC1,-48.1
11,COc1ccc(NC(=O)CCNS(=O)(=O)c2ccc3c(c2)CCC(=O)N3)cc1,-2.85
12,Cc1ccc(C(=O)n2nc(-c3ccccc3)nc2NCc2ccco2)cc1,16
13,Cl.O=C1[C@H]2CCCC[C@H]2C(=O)N1CCCCN1CCN(c2nsc3ccccc23)CC1,-74.3
14,O=C(CSc1ccc(Cl)cc1)N1CCN(c2c(Cl)cccc2[N+](=O)[O-])CC1,-17.2
15,COc1cc(CNCCCN2CCOCC2)c(Br)cc1OC(C)C.Cl,5.58
16,O=C(c1ccc(F)cc1)N1CCCC(c2nc(-c3cccs3)no2)C1 (centres unmarked),-18.5
17,O=C(NCC1CCCO1)c1ccc(COc2ccccc2)cc1 (centres unmarked),-56.3
18,CCOC(=O)C1=C(CN2CCN(C(=O)c3ccco3)CC2)NC(=O)NC1c1ccc(OC(C)C)cc1 (centres unmarked),-69.3
19,O=C1c2cccc3c([N+](=O)[O-])ccc(c23)C(=O)N1c1ccccn1,7.95
20,NC(=O)c1ccc(C(F)(F)F)n(Cc2c(Cl)cccc2Cl)c1=O,25.1
21,Cc1ccc2oc(C(=O)N(C)Cc3ccc(C)o3)c(C)c2c1,10.6
22,O=C(CCn1cccc1)NC1CCCc2ccccc21 (centres unmarked),4.95
23,Cc1ccc(CN2CCN(Cc3ccc(-n4cccn4)cc3)CC2CCO)cc1 (centres unmarked),-78.1
24,CCC(C)NC(=O)C(=O)NCc1ccccn1 (centres unmarked),14.6

row,SMILES,"hERG current change (%, negative = inhibition) at 10uM [%]"
1,CN(CC(=O)Nc1ccc(Cl)c(C(F)(F)F)c1)C(=O)CCCNC(=O)c1ccc(Cl)cc1,-52.2
2,CC(Cc1n[nH]c(=S)n1N)c1ccccc1 (centres unmarked),19.8
3,Cc1ccc(Cl)cc1NC(=O)CN1CCN(S(=O)(=O)N2CCOCC2)CC1,-64.3
4,COc1cccc(CNC(=O)CSc2nc3c(oc4ccccc43)c(=O)n2CC2CCCO2)c1 (centres unmarked),-36.4
5,Cc1cc(Cl)c(OCCCCN2CCOCC2)c(Br)c1,-30.2
6,NC(=O)COn1c(SCC(N)=O)nc2ccccc2c1=O,19.3
7,O=C(CN1C(=O)c2ccccc2C1=O)Nc1ccc(S(=O)(=O)N2CCOCC2)cc1,-16.9
8,Cc1c(Cc2ccccc2)c(=O)oc2c(C)c(OCc3nn[nH]n3)ccc12,11.3
9,COCCCn1c(SCC(=O)Nc2ccc(C)cc2)nc2ccccc2c1=O,-2.1
10,CCc1ccc(CCOc2ccc(CC3SC(=O)NC3=O)cc2)nc1.Cl (centres unmarked),4.26
11,Cc1cccc(NC(=S)NC2CCSc3ccccc32)c1 (centres unmarked),14.5
12,O=C(CCNS(=O)(=O)c1ccccc1)Nc1ccc(Cl)cc1C(=O)c1ccccc1,-32.9
13,CCOC(=O)c1c(C)[nH]c(C)c1S(=O)(=O)NCC1CCN(Cc2cccc(F)c2)CC1,-1.69
14,COc1cc(C(=O)NCC(=O)N2CC=C(c3ccccc3)CC2)cc(OC)c1OC,-51.2
15,COc1ccc(C2=NCC(CSc3nccc(=O)[nH]3)S2)cc1 (centres unmarked),1.52
16,COc1ccc(C(=O)OCc2cc(=O)n3c(C)csc3n2)cc1F,-2.77
17,CC1CCN(CCC(=O)Nc2ccccc2)CC1,-10.1
18,CN1CCc2c(c3ccccc3n2C)C1.Cl,11.4
19,Cc1ccc(-c2csc3ncnc(N4CCN(c5ccccc5O)CC4)c23)cc1,25.8
20,Cc1ccc(S(=O)(=O)NCc2ccc(C(=O)N3CCN(c4ccccc4)CC3)cc2)cc1,-18.6
21,COc1ccc(-c2cc3nc(C)cc(NCCO)n3n2)cc1,-33.6
22,CC(C)CNC(=O)c1cccc(NC(=O)COc2cccc([N+](=O)[O-])c2)c1,-24.7
23,Cc1noc(C)c1C(=O)NCc1ccco1,0.0994
